# Data from PubChem BioAssay.
# A number with no mark means an inactive call. No rule for the calls is given here.
# Target: Pantothenate synthetase (Mycobacterium tuberculosis (strain ATCC 25618 / H37Rv)) (UniProt P9WIL5)
# Assay: Recombinant Mtb pantothenate synthetase (PanC) inhibitors, coupled enzyme, confirmatory (AID 375);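 also: 0% = full reaction with vehicle and 100% = no enzyme background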
# Conditions: coupled enzyme assay; at 10 µM, hits give high values
# Sequence of Pantothenate synthetase (Mycobacterium tuberculosis (strain ATCC 25618 / H37Rv)) (P9WIL5 whole entry, looked up): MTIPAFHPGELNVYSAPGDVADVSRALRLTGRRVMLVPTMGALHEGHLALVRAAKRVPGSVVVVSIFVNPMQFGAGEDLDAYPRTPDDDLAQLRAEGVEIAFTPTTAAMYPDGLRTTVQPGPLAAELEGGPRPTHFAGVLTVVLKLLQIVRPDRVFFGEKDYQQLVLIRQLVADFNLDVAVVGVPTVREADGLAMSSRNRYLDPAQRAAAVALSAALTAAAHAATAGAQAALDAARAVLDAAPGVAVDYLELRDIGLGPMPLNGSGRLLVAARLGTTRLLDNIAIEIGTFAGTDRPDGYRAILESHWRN
row,SMILES,inhibition
1,O=C(Nc1ccc2c(c1)OCCO2)NC1CCCCC1,0%
2,Nn1cnnc1SCC(=O)Nc1ccc2c(c1)OCCO2,0%
3,Cc1cn([C@H]2C[C@H](N=[N+]=[N-])[C@@H](CO)O2)c(=O)[nH]c1=O,0%
4,CCOC(=O)C1=C(C)OC(N)=C(C#N)C1c1ccoc1 (stereo unspecified),0%
5,c1cncc(C2Nc3ccccc3-c3nc4ccccc4n32)c1 (stereo unspecified),7%
6,CC(C)NC(=O)CSCc1ccccc1Cl,13%
7,CCOc1ccc(NS(=O)(=O)c2ccc(OCC(=O)N3CCCC3)cc2)cc1,0%
8,COc1ccc(-n2c(Cc3cccn3C)nnc2SCC(N)=O)cc1,0%
9,COc1ccc(N2CCN(c3nc4c(c(=O)[nH]c(=O)n4C)n3CCCc3ccccc3)CC2)cc1,13%
10,CCN(CC)S(=O)(=O)c1cccc(-c2nnc(SCCOc3ccccc3C)o2)c1,1%
11,N#Cc1cnn(Cc2ccc(Cl)cc2)c1N,0%
12,Cc1cc(C)c(-c2cc(C(=O)Nc3c(C)n(C)n(-c4ccccc4)c3=O)[nH]n2)c(O)c1,0%
13,Cc1cccc(C)c1NC(=O)CS(=O)CC(=O)NC1CCCc2ccccc21 (stereo unspecified),12%
14,CC(Oc1ccc2oc(-c3ccccc3)c(C(=O)O)c2c1)C(=O)O (stereo unspecified),0%
15,Cc1onc(-c2ccccc2Cl)c1C(=O)N1CCc2ccccc21,0%
16,CC(C)Cn1c(CN2CCN(c3ccccc3F)CC2)nc2c1c(=O)[nH]c(=O)n2C,0%
17,O=C(CSc1nc2ccccc2c(=O)n1CCC(=O)N1CCCCC1)NCc1ccccc1,0%
18,CCOC(=O)C1=C(C)Nc2nc(SCC(=O)OC)nn2C1c1cc(F)cc(F)c1 (stereo unspecified),3%
19,Cc1cc(OCC(=O)N2CCOCC2)cc2oc(=O)c3ccccc3c12,0%
20,COc1ccc(C(=O)Nc2nncs2)c(OC)c1,3%
21,O=C(CSc1ncccn1)NCc1ccccc1,0%
22,CC(COc1ccccc1)NC(C)C(O)c1ccc(O)cc1 (stereo unspecified),0%
23,CCCOc1ccc(NC2=CC(=O)CC(C)(C)C2)cc1,0%

row,SMILES,inhibition
1,CCOC(=O)Cn1c(CN(C)Cc2ccccc2)nc2c1c(=O)n(C)c(=O)n2C,5%
2,Cc1c(NC(=O)C(C)OC(=O)C(NC(=O)c2ccco2)C(C)C)c(=O)n(-c2ccccc2)n1C (stereo unspecified),8%
3,CC1=C(C(=O)OCc2ccccc2)C(c2ccco2)n2ncnc2N1 (stereo unspecified),0%
4,NS(=O)(=O)c1cc2c(cc1Cl)NC=NS2(=O)=O,3%
5,CCOc1ccc(N(CC(=O)NCc2ccco2)S(=O)(=O)c2ccc(OC)c(OC)c2)cc1,0%
6,Cc1ccc(C)c2[nH]c(=O)c(CCNC(=O)CC(C)(C)C)cc12,4%
7,COC(=O)c1oc2ccc(Br)cc2c1NC(=O)CN1CCN(C)CC1,5%
8,CCOc1ccccc1N1CCN(c2nc(N)c(C#N)c(CC#N)c2C#N)CC1,0%
9,CCC(C)(C)NC(=O)CN(Cc1ccc2c(c1)OCO2)C(=O)CCC(=O)Nc1ccccn1,3%
10,Cc1cc(NC(=O)CCC(=O)N(c2cccnc2)C(C(=O)NC2CCCC2)c2ccccc2F)no1 (stereo unspecified),0%
11,Cc1noc(/C=C/N(C)C)c1S(=O)(=O)N1CCCC(C(=O)NC2CCCCC2)C1 (stereo unspecified),8%
12,COC(=O)C1(C#N)C(c2ccccc2)C1(C(=O)OC)C(=O)OC (stereo unspecified),0%
13,CCN1CCN(c2ncnc3c2cnn3-c2ccc(C)cc2C)CC1,9%
14,c1cc(C(c2nnnn2C2CCCC2)N2CCOCC2)ccn1 (stereo unspecified),4%
15,NC(=O)SCC(=O)Nc1cccc(Cl)c1,1%
16,CCOC(=O)Nc1ccc(NS(=O)(=O)c2ccc(C)cc2)cc1,0%
17,O=C1c2ccccc2C(=O)N1OCc1ccccc1,0%
18,O=C(NO)c1ccccc1O,0%
19,Cc1ccc2nc(/C(C#N)=N/O)[nH]c2c1,10%
20,NS(=O)(=O)c1ccc(NC(=O)N[C@@H](Cc2ccccc2)C(=O)O)cc1,0%
21,Cc1cc(C)c(C#N)c(SCc2ccc(C#N)cc2)n1,0%
22,CCOC(=O)c1sc(NC(=O)CSc2n[nH]c(-c3ccccc3)n2)c(C#N)c1C,11%
23,O=C(NC1CCCc2ccccc21)C1CCN(c2nnc(-n3cccc3)s2)CC1 (stereo unspecified),0%
